Data on three compounds can be found in PubChem BioAssay AID488920 (Sanford-Burnham Center for Chemical Genomics, 2010).

Each structure is given as a SMILES string. Unmarked numbers belong to inactive results. Cut-off read from the data, not from the text of the source: active = IC50 below about 3 µM; inactive = the rest.

This test in a line: luminescence signal interference by compounds, dose response, artefact control for SENP inhibitor project, biochemical (AID 488920). Conditions: luminescence interference counterscreen, spectral interferers.
As to `COc1cc2c(cc1OC)-c1c(OC)c(OC)cc3c1C(C2)N(C)CC3` (stereo not drawn), the IC50 was greater than 5 µM.

For `CCOC(=O)c1c(NS(=O)(=O)c2ccccc2)n(CCCOC)c2nc3ccccc3nc12`, the IC50 was greater than 5 µM.

Regarding `CCC(C)NC(=O)c1c(N)n(CCCOC)c2nc3ccccc3nc12` (stereo not drawn), the IC50 was greater than 5 µM.
